# Where a name gives a salt, the structure may show the parent alone. Among all 5,800 compounds or so, about 620 (11%) showed activity. This is one part of a sample in which actives are shown more often than they occur. Values without a mark were called inactive.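 The calls were made as follows: active = score above a cut-off or among the top three wells of a plate; in these data no inactive exceeds 0.85.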
# Test system: primary human hepatic stellate cells (donor 1)
# Experiment: scaled lipid accumulation score (0 = DMSO-like, 1 = nortriptyline-like); higher = stronger HSC inactivation (lipid re-accumulation), active = hit call of the paper
# Conditions: 48 h
# [1] = library stock concentration: 1 mM
# [2] = library stock concentration: 3.33 mM
# [3] = library stock concentration: 10 mM
# [4] = library stock concentration: 80 uM
# [5] = library stock concentration: 400 uM
# [6] = library stock concentration: 2 mM
smiles,measurement,setting,value
CCCCCCC=CCCCCCCCCCCOC(C)=O [11-cis Vaccenyl Acetate],scaled lipid accumulation score,[1],≤ 0
Nc1nc(Nc2ccc(S(N)(=O)=O)cc2)nn1C(=S)Nc1c(F)cccc1F [Cdk1/2 Inhibitor III],scaled lipid accumulation score,[2],0.782
CCCCC/C=C\C[C@@H](O)/C=C/C=C\C/C=C\CCCC(=O)O,scaled lipid accumulation score,library stock concentration: 100 uM,≤ -0.021
CCc1cc2c(cc1CC)CC(NC[C@H](O)c1ccc(O)c3[nH]c(=O)ccc13)C2.O=C(O)C=CC(=O)O [Indacaterol Maleate],scaled lipid accumulation score,[3],1.15 (active)
CCC(NC(C)C)C(O)c1ccc(O)c2[nH]c(=O)ccc12 (stereo not given) [Procaterol hcl],scaled lipid accumulation score,library stock concentration: 6.9 mM,≤ -0.006
CCC(NC(C)C)C(O)c1ccc(O)c2[nH]c(=O)ccc12 (stereo not given) [Procaterol hydrochloride],scaled lipid accumulation score,library stock concentration: 6.1 mM,≤ 0
same,scaled lipid accumulation score,[3],≤ -0.006
CCc1cc2c(cc1CC)CC(NC[C@H](O)c1ccc(O)c3[nH]c(=O)ccc13)C2 [Indacaterol Maleate],scaled lipid accumulation score,[2],0.494
Cc1nc2ccc(-n3ncc(C(=O)c4cc5ccccc5[nH]4)c3N)cc2[nH]1 [listing 1 of 2 here],scaled lipid accumulation score,[4],0.004
same,scaled lipid accumulation score,[5],≤ -0.001
same,scaled lipid accumulation score,[6],≤ 0
O=C(O)c1cc2ccccc2[nH]1 [Indole-2-carboxylic acid],scaled lipid accumulation score,[3],≤ 0
Cc1nc2ccc(-n3ncc(C(=O)c4cc5ccccc5[nH]4)c3N)cc2[nH]1 [listing 2 of 2 here],scaled lipid accumulation score,[3],0.907 (active)
CC(C)c1cc(C(C)C)c(CC(=O)NS(=O)(=O)Oc2c(C(C)C)cccc2C(C)C)c(C(C)C)c1 [Avasimibe],scaled lipid accumulation score,[2],≤ 0
same,scaled lipid accumulation score,[3],≤ 0
COc1cccc(NC(=O)/C=C/c2ccc(Cl)cc2)c1 [listing 1 of 2 here],scaled lipid accumulation score,[3],0.153
COc1cccc(NC(=O)/C=C/c2ccc(Cl)cc2)c1 [listing 2 of 2 here],scaled lipid accumulation score,[3],1.2 (active)
COc1cc(/C=C/c2ccc(Cl)cc2)cc(OC)c1,scaled lipid accumulation score,[1],≤ 0
CCCCC/C=C\CCCCCCCCCCCCC(=O)O [14(Z)-Eicosenoic Acid],scaled lipid accumulation score,[1],≤ 0
"CN1CCN(c2ccc3nc(-c4c(N)c5c(F)cccc5[nH]c4=O)[nH]c3c2)CC1 [Dovitinib (TKI-258, CHIR-258)]",scaled lipid accumulation score,[2],1.25 (active)
same,scaled lipid accumulation score,[3],1.13 (active)
CN1CCN(C(=O)c2nc3ccc(Cl)cc3[nH]2)CC1,scaled lipid accumulation score,[3],0.076
CN1CCN(c2ccc3nc(-c4c(N)c5c(F)cccc5[nH]c4=O)[nH]c3c2)CC1 [listing 1 of 2 here],scaled lipid accumulation score,[4],0.779
CCOc1ccc(-c2nc3ccc(-c4nc5ccc(N6CCN(C)CC6)cc5[nH]4)cc3[nH]2)cc1,scaled lipid accumulation score,library stock concentration: 8.9 mM,0.339
CN1CCN(c2ccc3nc(-c4c(N)c5c(F)cccc5[nH]c4=O)[nH]c3c2)CC1 [listing 2 of 2 here],scaled lipid accumulation score,[5],0.945 (active)
same,scaled lipid accumulation score,[6],1.11 (active)
same,scaled lipid accumulation score,[3],1.08 (active)
CC(O)C(=O)O.CC(O)C(=O)O.CN1CCN(c2ccc3nc(-c4c(N)c5c(F)cccc5[nH]c4=O)[nH]c3c2)CC1 [Dovitinib (TKI-258) Dilactic Acid],scaled lipid accumulation score,[2],1.27 (active)
CN1CCN(c2ccc3nc(-c4c(N)c5c(F)cccc5[nH]c4=O)[nH]c3c2)CC1 [Dovitinib (TKI-258) Dilactic Acid],scaled lipid accumulation score,[3],0.445
CC[C@@H]1Cn2c(c3nc(-c4ccccc4)nc-3n(C)c2=O)N1,scaled lipid accumulation score,[3],0.008
c1cnc2cc3c(cc2n1)[C@@H]1CNC[C@H]3C1 [Varenicline tartrate],scaled lipid accumulation score,[3],≤ 0
NC(=O)[C@@H]1CCCN1C(=O)[C@H](Cc1c[nH]cn1)NC(=O)[C@@H]1CCC(=O)N1,scaled lipid accumulation score,[3],≤ 0
CC[C@@H](C(=O)[C@@H](C)[C@@H](O)[C@H](C)CCc1ccc(C)c(O)c1C(=O)O)[C@H]1O[C@](CC)([C@H]2CC[C@](O)(CC)[C@H](C)O2)C[C@@H]1C [Lasalocid sodium salt],scaled lipid accumulation score,,0.439
CC[C@@H](C(=O)[C@@H](C)[C@@H](O)[C@H](C)CCc1ccc(C)c(O)c1C(=O)O)[C@H]1O[C@](CC)([C@H]2CC[C@](O)(CC)[C@H](C)O2)C[C@@H]1C [Lasalocid sodium],scaled lipid accumulation score,[3],0.665
COc1ccc(C2CC(c3c(O)cc(C)oc3=O)=NCCS2)c(OC)c1 (stereo not given),scaled lipid accumulation score,[3],0.164
CCCCC[C@](C)(O)/C=C/[C@H]1[C@H](O)CC(=O)[C@@H]1CCCCCCC(=O)O [15(S)-15-methyl Prostaglandin E1],scaled lipid accumulation score,[1],0.012
Cc1nnc(-c2ccc3occ(-c4ccc([S+](C)[O-])cc4)c3c2)o1 (stereo not given),scaled lipid accumulation score,[3],0.106
NC(=O)Cc1cccc(C(=O)c2ccccc2)c1N [Nepafenac],scaled lipid accumulation score,[2],≤ 0
same,scaled lipid accumulation score,[3],0.098
O=C(O)C1CSCN1 (stereo not given),scaled lipid accumulation score,[3],≤ 0

# — the supplement of paper PMC9135407
